Source: PubChem (several laboratories)
PrPC surface inh: cell surface PrPC inhibition, primary TR-FRET screen; inhibition, % at 13.8 µM; AID 720596; TR-FRET read-out; 370,000 tested, 0.43% active; P04156; in the data active = inhibition above about 24%
Vc quorum ag: quorum light induction in luxS cqsA deficient V. cholerae; 350,000 tested, 0.16% active; V. cholerae BH1578 lux reporter, luminescence, 6 h; AID 588436; activation, % at 18.7 µM; in the data active = activation mostly above about 9.7%, no sharp cut-off
Y pestis TopoI: inhibitors of Yersinia pestis topoisomerase I. 360,000 tested, 0.064% active. activity, % at 10 µM. Y. pestis Topo-I cleavage product accumulation, plate reader; in the data active = activity above about 50%, passing the limit was not always enough
CCHF vOTU inh: blocks the CCHF virus ovarian tumor domain protease; 370,000 tested, 0.55% active; CCHFV vOTU protease, Pep-AMC fluorescence; AID 651958; inhibition, % at 11.5 µM; in the data active = inhibition above about 30%
PrPC TRFRET cf: confirmation of inhibitors of cell surface human prion protein; 1,500 tested, 65% active; inhibition, % at 13.8 µM; shares compounds with PrPC surface inh; cell surface PrPC level, TR-FRET; in the data active = inhibition above about 25%
LD9 tox: counter-screen for PrPc inhibitors: cytotoxicity in LD9 cells. inhibition, % at 13.8 µM. luminescence viability. shares compounds with PrPC surface inh. 1,500 tested, 29% active. AID 743201; in the data active = inhibition above about 9.5%
A number is an active result; - = inactive; . = no result given. Hits are enriched below; roughly 1.1% of the tested compounds scored in any of these assays.

SMILES	PrPC surface inh	Vc quorum ag	Y pestis TopoI	CCHF vOTU inh	PrPC TRFRET cf	LD9 tox
C=CCOn1c(=O)c(-c2ccc(C)cc2)[n+]([O-])c2ccccc21	-	-	-	-	.	.
CN(Cc1ccc2c(c1)CCCN2C)C(=O)[C@H]1O[C@@H](n2ccc(=O)[nH]c2=O)[C@H](O)[C@@H]1O	-	.	.	-	.	.
COc1ccc(NC(=O)CCC(=O)OCc2ccc([N+](=O)[O-])cc2)cc1	-	-	-	-	.	.
Cn1c2ccccc2c(=O)c2ccc(C#Cc3ccc(N)cc3)cc21	28.8	-	-	-	52.7	19.0
COc1ccc(NC(=O)c2cccc(Oc3ccccc3)c2)cn1	26	-	-	-	-	-
Cc1cc2cc(CNC(=O)c3cccc([N+](=O)[O-])c3)ccc2n1C	36.8	-	-	-	-	-
N=C1c2ccccc2CN1c1cccc([N+](=O)[O-])c1	-	-	-	-	.	.
CC(NC(=O)c1cn(C)c2ccc(S(=O)(=O)N3CCCC3)cc2c1=O)c1ccc2c(c1)OCCO2 (stereo not drawn)	-	-	-	-	.	.
CCc1nc(SCC(=O)NNC(=O)C2CCCCC2)c2ccccc2n1	60	-	-	-	114	-
CCOc1ccc2[nH]cc(C(=O)NCCc3ccccc3)c(=O)c2c1	-	-	-	-	.	.
COc1cccc(C(=O)NC2CC3CCCC(C2)N3CC(=O)Nc2ccccc2)c1 (stereo not drawn)	-	-	-	-	.	.
CC1(C)CC(=O)C(C=Nc2ccc(O)cc2)=C(O)C1	-	-	-	-	.	.
CC(C)(C)C(=O)NNC(=O)COc1ccc2ccccc2c1Br	72.3	-	-	-	70.9	-
CC/C=C/CC(=O)N[C@@H](c1ccccc1)[C@@H](O)C(=O)O[C@H]1C[C@@]2(O)[C@@H](OC(=O)c3ccccc3)C3[C@](C)(C(=O)[C@H](OC(C)=O)C(=C1C)C2(C)C)[C@@H](O)C[C@H]1OC[C@@]31OC(C)=O (stereo partly drawn)	26	-	-	-	-	-
Cc1ccc(C(=O)C2=C(O)C(=O)N(Cc3ccccc3)C2c2cccnc2)o1 (stereo not drawn)	.	-	-	.	.	.
Cc1cc(N2CCN(C)CC2)nc2ccc(NC(=O)CCC(=O)NCCC3=CCCCC3)cc12	38	-	-	-	-	-
CCN(CC)C(=O)C1CCCc2c1[nH]c1ccc(Cl)cc21 (stereo not drawn)	26	-	-	-	-	-
Cc1[nH]nc(C(F)(F)F)c1N=NN1CCOCC1	31	-	-	-	40	65
Cc1cc(C=C2C(=O)NC(=O)NC2=O)c(C)n1-c1ccc2c(c1)OCO2	-	-	-	-	.	.
COC(=O)[C@]12C[C@H](CC(=O)NCc3ccccc3)C(=O)N(Cc3ccc(Cl)cc3Cl)C1=C[C@H](C1CCCC1)O[C@@H]2C	-	.	.	-	.	.
Cc1ccc(-c2c(C(=O)N/N=C/c3ccncc3)nnn2-c2nonc2N)cc1	-	-	-	-	.	.
CCCC(=O)NC(c1cccs1)c1cc([N+](=O)[O-])c2cccnc2c1O (stereo not drawn)	-	-	-	-	.	.
CC(=O)N1c2ccc(S(=O)(=O)N3CCCC(C(=O)Nc4cc(C)cc(C)c4)C3)cc2CC1C (stereo not drawn)	35	-	-	-	58	-
COc1cc(-n2c(=O)c3ccccc3n(CC(=O)OCc3ccccc3)c2=O)cc(OC)c1OC	-	-	-	-	.	.
CC(=O)Nc1ccc(C(=O)N2CCCc3ccccc32)cc1	-	-	-	-	.	.
SMILES	PrPC surface inh	Vc quorum ag	Y pestis TopoI	CCHF vOTU inh	PrPC TRFRET cf	LD9 tox
O=C(Cc1ccccc1)NNc1ccc2ccccc2c1	29.5	-	-	-	-	-
Cc1c(C(=O)NCc2ccc3c(c2)cc(C)n3C)cccc1[N+](=O)[O-]	34.3	-	-	-	-	-
COc1ccc(-c2nc3c(c(=O)[nH]c(=O)n3Cc3ccccc3)n2C)cc1	-	-	-	-	.	.
O=C(c1cc(C2CC2)nc2ccc(Br)cc12)N1N=C(C(F)F)CC1(O)C(F)F (stereo not drawn)	31	-	-	-	-	-
COc1ccc(S(=O)(=O)N2CCOC23CCN(C(=O)c2ccc(Cl)cc2Cl)CC3)cc1	53	-	-	-	47	-
CN(C)CCNC(=O)c1onc(CSc2ccc(F)cc2)c1C(=O)NCCN(C)C	-	-	-	-	.	.
O=[N+]([O-])c1ccc(N/N=C/c2cccnc2)cc1	-	-	-	-	.	.
CCOC(=O)C1CCCN(C(=O)c2cccc(S(=O)(=O)N(C)c3ccc(OC)cc3)c2)C1 (stereo not drawn)	-	-	-	-	.	.
COc1ccc(C(=O)Nc2scc(-c3ccc(Cl)cc3Cl)c2C(N)=O)cc1	68	-	-	-	34	-
CCO[C@H]1OC(C(=O)NCc2nc3ccccc3[nH]2)=C[C@@H](C)[C@@H]1CCCO	-	-	-	-	.	.
Cc1c(C(=O)c2ccccc2C(=O)O)sc2ccccc12	33	-	-	-	54	-
CCCCCc1c(-c2ccccc2F)ncn1CCc1ccccc1OC	-	.	.	-	.	.
CCCN1C(=O)c2ccc(C(=O)Nc3ccc4c(c3)OCO4)cc2C1=O	-	-	-	-	.	.
CCCCCc1ccc(-c2ccc(OC)cc2)nc1	-	-	-	-	.	.
